For some of these results: Potency and affinity values are given separately.
Assays:
Design in all cases: scale not given: direction of the effect not stated beside the values
[1] = target: Protein translocase subunit SecA (Escherichia coli (strain K12)) (UniProt P10408); assay: Assay to Identify E. coli SecA ATPase Inhibitors; assay type: functional; details: 30 µM
[2] = target: T1, Ubiquitin-activating enzyme e1, putative (Leishmania donovani (strain BPK282A1)) (UniProt E9BSI1); assay: Leishmania donovani Ubiquitin Activating Enzyme (LdE1); assay type: functional; details: 30 µM
T1 sequence (whole entry): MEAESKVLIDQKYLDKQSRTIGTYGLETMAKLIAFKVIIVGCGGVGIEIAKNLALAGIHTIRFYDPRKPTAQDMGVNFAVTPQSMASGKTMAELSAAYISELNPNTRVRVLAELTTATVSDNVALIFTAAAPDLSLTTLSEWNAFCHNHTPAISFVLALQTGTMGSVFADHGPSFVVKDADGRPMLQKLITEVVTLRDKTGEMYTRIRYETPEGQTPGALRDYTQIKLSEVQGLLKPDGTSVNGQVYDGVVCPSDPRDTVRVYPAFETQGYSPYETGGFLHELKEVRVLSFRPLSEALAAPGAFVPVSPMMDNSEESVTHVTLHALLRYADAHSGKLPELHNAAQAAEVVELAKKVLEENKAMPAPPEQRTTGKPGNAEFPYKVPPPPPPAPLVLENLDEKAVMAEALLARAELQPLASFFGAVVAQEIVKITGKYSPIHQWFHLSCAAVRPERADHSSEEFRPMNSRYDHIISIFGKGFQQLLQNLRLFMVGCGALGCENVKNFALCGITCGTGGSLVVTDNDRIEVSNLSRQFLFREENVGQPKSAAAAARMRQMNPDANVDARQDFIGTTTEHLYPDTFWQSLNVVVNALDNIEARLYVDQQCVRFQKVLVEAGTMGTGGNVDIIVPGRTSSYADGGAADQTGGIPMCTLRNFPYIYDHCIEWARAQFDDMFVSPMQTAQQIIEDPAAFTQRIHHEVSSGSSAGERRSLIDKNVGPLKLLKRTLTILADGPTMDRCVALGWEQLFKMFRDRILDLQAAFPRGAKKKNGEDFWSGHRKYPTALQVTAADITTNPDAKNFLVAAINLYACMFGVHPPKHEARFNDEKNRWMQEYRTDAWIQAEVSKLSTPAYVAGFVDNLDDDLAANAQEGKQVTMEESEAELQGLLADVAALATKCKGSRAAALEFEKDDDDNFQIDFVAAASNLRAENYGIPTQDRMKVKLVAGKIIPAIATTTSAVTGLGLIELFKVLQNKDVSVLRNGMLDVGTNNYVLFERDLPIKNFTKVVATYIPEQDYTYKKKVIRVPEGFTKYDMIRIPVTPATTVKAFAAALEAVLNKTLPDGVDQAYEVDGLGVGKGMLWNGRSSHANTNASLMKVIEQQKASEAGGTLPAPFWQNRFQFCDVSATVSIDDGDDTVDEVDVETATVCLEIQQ

[3] = target: AMP-activated protein kinase, AMPK (Homo sapiens) (UniProt P54646+O43741+P54619+Q9UGJ0+Q9Y478+Q13131+Q9UGI9); assay: AMP-dependent Kinase enzyme assay. An in vitro enzyme assay that detects ADP turnover that is directly proportional to AMPK activity. This uses naive AMPK that is activated during the assay with MK-8722; assay type: functional; details: 30 µM
[4] = target: Sialic acid-binding Ig-like lectin 9 (Homo sapiens) (UniProt Q9Y336); assay: Hs-Siglec9 ALPHAscreen SOP 20170721; details: 10 µM
Sequence of Sialic acid-binding Ig-like lectin 9 (Homo sapiens) (Q9Y336 whole entry): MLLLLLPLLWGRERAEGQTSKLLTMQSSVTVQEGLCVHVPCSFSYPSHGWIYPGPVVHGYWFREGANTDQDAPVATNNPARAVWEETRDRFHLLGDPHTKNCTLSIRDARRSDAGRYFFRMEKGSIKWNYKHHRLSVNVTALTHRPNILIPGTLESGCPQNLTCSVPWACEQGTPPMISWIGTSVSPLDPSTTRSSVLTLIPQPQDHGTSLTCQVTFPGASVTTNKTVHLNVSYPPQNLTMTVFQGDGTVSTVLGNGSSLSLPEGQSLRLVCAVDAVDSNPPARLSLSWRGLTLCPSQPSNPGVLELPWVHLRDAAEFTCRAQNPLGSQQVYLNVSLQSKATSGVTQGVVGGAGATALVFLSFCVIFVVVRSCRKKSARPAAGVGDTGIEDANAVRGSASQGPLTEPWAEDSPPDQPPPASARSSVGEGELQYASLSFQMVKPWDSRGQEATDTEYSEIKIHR

Trypanosoma cruzi = assay: Trypanosoma cruzi phosphomannomutase and mannose-1-phosphate guanylyltransferase assay; assay type: functional; details: 10 µM
[5] = target: T2, Arginase-2, mitochondrial (Homo sapiens) (UniProt P78540); assay: in vitro enzyme assay to detect the production of urea directly proportional to the activity of Arginase II; assay type: functional; details: 33.3 µM; further: in the data most compounds retested in dose-response had high values
T2 sequence (whole entry): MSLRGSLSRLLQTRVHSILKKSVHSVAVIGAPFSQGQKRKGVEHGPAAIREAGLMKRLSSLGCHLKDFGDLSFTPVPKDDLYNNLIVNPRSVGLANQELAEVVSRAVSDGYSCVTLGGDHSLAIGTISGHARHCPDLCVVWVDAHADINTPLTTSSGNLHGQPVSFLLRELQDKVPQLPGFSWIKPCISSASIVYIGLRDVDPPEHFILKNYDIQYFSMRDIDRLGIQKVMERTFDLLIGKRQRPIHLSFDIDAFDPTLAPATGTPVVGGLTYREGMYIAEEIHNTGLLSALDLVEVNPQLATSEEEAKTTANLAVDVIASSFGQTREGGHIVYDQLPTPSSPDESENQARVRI

[6] = target: T3, Proteasome subunit beta (Trypanosoma cruzi) (UniProt O96673); assay: Trypanosoma cruzi proteasome chymotrypsin-like activity (TcProtChymo) assay.; further: in the data most compounds retested in dose-response had high values; assay type: functional; details: 9.37 µM
T3 sequence (whole entry): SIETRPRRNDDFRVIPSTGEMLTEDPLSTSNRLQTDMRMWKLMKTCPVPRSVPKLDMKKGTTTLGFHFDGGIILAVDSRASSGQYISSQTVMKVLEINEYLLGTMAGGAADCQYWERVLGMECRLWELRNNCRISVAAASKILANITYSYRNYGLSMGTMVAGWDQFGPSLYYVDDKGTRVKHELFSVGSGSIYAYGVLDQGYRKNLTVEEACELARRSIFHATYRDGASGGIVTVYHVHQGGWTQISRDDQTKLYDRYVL

Homo sapiens = species on record: Homo sapiens; assay: To identify inhibition of the IFN signalling (Jak-Stat) pathway via expression of an eGFP reporter gene under the control of an IFN-stimulated response element (ISRE) containing MxA promoter.; assay type: functional; details: 30 µM
[7] = target: T4, Tyrosyl-tRNA synthetase, putative (Trypanosoma cruzi (strain CL Brener)) (UniProt Q4DSP6); assay: Trypanosoma cruzi tyrosyl tRNA synthetase (TcYRS) _High Tyrosine SOP; assay type: functional; details: 30 µM; further: in the data most compounds retested in dose-response had high values
T4 sequence (whole entry): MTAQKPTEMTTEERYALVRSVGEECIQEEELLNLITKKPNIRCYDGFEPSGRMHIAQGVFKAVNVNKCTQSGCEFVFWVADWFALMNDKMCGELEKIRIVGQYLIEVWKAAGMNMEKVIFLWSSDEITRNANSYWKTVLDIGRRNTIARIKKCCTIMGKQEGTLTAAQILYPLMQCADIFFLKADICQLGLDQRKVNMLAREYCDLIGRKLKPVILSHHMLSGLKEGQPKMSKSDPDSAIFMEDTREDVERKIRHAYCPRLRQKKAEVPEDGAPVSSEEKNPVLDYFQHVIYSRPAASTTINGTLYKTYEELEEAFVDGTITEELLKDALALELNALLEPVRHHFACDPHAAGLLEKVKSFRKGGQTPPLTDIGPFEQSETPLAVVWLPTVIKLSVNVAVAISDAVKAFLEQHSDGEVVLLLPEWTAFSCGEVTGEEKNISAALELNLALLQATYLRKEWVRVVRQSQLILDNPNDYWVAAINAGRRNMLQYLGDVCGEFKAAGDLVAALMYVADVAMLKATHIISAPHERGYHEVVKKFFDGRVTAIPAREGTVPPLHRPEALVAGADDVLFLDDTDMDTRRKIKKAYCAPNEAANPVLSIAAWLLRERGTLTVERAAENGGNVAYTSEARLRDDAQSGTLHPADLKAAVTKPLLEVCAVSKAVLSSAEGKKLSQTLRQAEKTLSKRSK

[8] = target: T4, Tyrosyl-tRNA synthetase, putative (Trypanosoma cruzi (strain CL Brener)); assay: Trypanosoma cruzi tyrosyl tRNA synthetase (TcYRS) SOP; assay type: functional; details: 30 µM
[9] = target: Chromo domain-containing protein 1 (Saccharomyces cerevisiae (strain ATCC 204508 / S288c) (Baker's yeast)) (UniProt P32657); assay: ScCHD-1 Enzyme Inhibition Assay; assay type: functional; details: 30 µM; further: in the data most compounds retested in dose-response had high values
Sequence of Chromo domain-containing protein 1 (Saccharomyces cerevisiae (strain ATCC 204508 / S288c) (Baker's yeast)) (P32657 whole entry, the tested form may be a part): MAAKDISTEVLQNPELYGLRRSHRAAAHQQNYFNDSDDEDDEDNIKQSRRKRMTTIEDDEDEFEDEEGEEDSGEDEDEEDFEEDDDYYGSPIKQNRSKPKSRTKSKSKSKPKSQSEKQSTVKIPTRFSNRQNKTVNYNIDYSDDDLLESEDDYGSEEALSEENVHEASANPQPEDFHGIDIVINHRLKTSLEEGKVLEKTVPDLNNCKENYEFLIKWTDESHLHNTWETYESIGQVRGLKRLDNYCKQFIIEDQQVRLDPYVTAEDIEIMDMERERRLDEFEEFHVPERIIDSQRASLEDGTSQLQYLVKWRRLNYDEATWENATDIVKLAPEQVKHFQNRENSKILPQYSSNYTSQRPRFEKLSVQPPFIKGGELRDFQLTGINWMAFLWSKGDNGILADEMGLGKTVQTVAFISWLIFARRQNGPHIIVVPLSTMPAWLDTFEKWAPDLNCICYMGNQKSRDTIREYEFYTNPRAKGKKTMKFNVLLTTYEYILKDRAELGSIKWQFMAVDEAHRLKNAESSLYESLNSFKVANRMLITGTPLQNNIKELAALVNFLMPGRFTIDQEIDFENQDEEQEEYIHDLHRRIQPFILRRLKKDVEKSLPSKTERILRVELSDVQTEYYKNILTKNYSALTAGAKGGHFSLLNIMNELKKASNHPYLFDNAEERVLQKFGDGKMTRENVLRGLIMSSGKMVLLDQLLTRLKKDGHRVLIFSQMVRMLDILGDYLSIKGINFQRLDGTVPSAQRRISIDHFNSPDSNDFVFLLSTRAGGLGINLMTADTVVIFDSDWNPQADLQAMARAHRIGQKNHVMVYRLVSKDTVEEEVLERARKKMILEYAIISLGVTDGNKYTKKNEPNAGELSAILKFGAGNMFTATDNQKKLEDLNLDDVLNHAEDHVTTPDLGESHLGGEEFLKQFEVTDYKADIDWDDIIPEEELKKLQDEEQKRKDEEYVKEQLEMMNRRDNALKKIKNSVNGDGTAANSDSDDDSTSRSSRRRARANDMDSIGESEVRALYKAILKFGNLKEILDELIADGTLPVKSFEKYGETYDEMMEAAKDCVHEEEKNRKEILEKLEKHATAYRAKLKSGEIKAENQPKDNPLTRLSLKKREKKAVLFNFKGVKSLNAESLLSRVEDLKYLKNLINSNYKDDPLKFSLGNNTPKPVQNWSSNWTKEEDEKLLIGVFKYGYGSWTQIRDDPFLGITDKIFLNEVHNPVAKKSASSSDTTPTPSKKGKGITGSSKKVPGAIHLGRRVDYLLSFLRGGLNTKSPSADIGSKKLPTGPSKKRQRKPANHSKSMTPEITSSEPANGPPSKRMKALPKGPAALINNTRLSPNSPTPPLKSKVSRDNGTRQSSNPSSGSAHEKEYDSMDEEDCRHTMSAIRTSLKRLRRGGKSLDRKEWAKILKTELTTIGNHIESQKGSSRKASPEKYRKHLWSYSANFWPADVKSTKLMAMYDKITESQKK

Sequence of Protein translocase subunit SecA (Escherichia coli (strain K12)) (P10408 whole entry): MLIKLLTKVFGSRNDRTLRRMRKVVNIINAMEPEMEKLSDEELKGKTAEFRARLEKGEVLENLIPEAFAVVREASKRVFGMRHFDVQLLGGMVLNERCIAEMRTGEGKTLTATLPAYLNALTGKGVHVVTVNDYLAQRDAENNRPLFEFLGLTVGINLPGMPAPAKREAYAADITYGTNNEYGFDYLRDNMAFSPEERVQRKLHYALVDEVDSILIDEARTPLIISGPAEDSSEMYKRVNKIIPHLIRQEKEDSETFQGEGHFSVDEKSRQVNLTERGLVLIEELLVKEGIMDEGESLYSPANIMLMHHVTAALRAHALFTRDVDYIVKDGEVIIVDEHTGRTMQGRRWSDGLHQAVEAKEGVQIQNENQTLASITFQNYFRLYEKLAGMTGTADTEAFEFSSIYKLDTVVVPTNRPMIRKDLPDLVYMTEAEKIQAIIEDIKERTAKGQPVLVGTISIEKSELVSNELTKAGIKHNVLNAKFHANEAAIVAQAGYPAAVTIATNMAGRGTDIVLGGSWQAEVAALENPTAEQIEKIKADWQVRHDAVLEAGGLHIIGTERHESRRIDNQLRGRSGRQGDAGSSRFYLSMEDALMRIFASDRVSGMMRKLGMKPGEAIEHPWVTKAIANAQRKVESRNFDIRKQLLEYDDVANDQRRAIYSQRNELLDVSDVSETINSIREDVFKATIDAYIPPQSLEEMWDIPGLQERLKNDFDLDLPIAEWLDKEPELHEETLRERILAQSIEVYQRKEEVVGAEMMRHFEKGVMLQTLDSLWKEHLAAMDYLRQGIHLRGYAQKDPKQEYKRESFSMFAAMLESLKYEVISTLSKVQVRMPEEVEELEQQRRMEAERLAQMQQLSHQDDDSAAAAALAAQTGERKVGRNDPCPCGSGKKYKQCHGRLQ

Compound	Percent Effect [1] [%]	Percent Effect [2] [%]	Percent Effect [3] [%]	Percent Effect [4] [%]	Percent Effect (Trypanosoma cruzi) [%]	Percent Effect [5] [%]	Percent Effect [6] [%]	Percent Effect (Homo sapiens) [%]	Percent Effect [7] [%]	Percent Effect [8] [%]	Percent Effect [9] [%]
CCc1nc(CN2CCCC(NCc3cc(C)no3)C2)no1 (stereo not given)	-1.34	-28.6	1.07	-1.38	3.82	-3.16	5.42	5.74	3.81	7.06	-11.5
CCCN(C(=O)c1ccccn1)c1nc2c(s1)CCc1c-2cnn1C	3.44	60.8	-62.8	3.48	0.988	15.6	17.5	32.7	-6.45	-6.49	-6.45
CC(C(=O)NCCOc1cccc(Cl)c1)n1cncn1 (stereo not given)	-1.19	17.7	-0.802	-7.8	2.55	3.42	7.94	-10.4	-2.46	13.9	-5.29
Cc1cnn(CC2CCCN2C(=O)c2cc3ccccc3[nH]2)c1 (stereo not given)	-8.63	13	-0.229	-0.244	7.74	-1.05	7.2	1.95	3.81	11.8	-12.1
COc1cccc2c1OCC(CNC(=O)CNC(N)=O)C2 (stereo not given)	-5.81	10.8	-3.03	22.4	7.33	1.24	4.72	-5.45	5.38	13.6	-9.37
CCc1nnc2n1CCN(CC(=O)Nc1cc(C(C)(C)C)nn1C)C2	-1.62	5.26	1.91	0.565	-3.38	4.6	2.17	2.83	3.43	9.76	2.88
CCCc1cc(=O)n(CC(N)=O)c(-n2nc(C)cc2C)n1	-1.73	7.79	7.17	-1.59	2.46	-4.52	10.1	32	3.17	11.5	-9.6
OC1CCCN(Cc2c(-c3ccco3)[nH]c3ncccc23)C1 (stereo not given)	-4.22	25.7	-13.3	19	2.17	-1.16	11.1	20.3	6.45	19.5	-18.1
Cc1cccc(CNCc2c(C)nn(C)c2N2CCOCC2)n1	0.786	8.22	4.7	2.65	5.09	13.2	19.3	-6.96	8.6	15	-6.04
Cc1nn(C)c2cnn(CC(=O)NCCc3ccccc3)c12	-4.41	6.67	5.28	4.15	-2.16	-12.5	13.3	1.66	5.29	17.9	-8.21
CSCC[C@H](NC(=O)Cn1ccc2c(Cl)cccc21)C(=O)O	0.448	12	2.92	2.75	-3.93	-6.87	15.2	-1.36	3.17	7.69	-6.56
O=C(C1CC=CC1)N1C[C@@H]2[C@@H](C1)OCC(=O)N2Cc1cccnc1	-2.28	-2.6	12.1	3.67	0.888	-3.23	0.87	15	2.12	6.41	-4.72
Cc1cccc(CN2C[C@@H]3CN(C(=O)NC(C)C)C[C@@H]3C2=O)c1	0.524	5.2	3	7.17	-1.87	-35.9	11.2	-7.06	6.45	13.6	1
CCC1CCCCCN1C(=O)c1nnc2ccccc2c1N (stereo not given)	-4.89	2.63	3.98	-3.48	-2.82	0	9.11	7.13	0	2.6	-1.43
c1ccc(Cn2cc3c(n2)C(COCC2CC2)OCC3)nc1 (stereo not given)	3.09	10.4	-0.118	-14.8	-4.24	3.23	12.4	8.69	1.06	6.41	-7.74
CN1CCC(NC(=O)NCCNc2ccccn2)CC1	-2.67	16.2	-6.97	16.2	4.92	3.14	16.5	5.52	3.96	15.8	-6.11
COc1ccccc1CC(=O)N1CCC(NCc2cccnc2)CC1	-3.89	16.2	-2.91	-2.63	-9.01	-0.924	7.18	3.6	3.96	3.66	-3.87
CN(C)CC1CN(c2ccc(C#N)cn2)CCO1 (stereo not given)	-4.87	-5.26	-3.08	5.48	3.27	-4.32	-5.16	-1.95	2.46	3.7	-8.21
Cc1cc(C)n(CC(=O)N2CCC(c3nc(C)no3)CC2)n1	-2.79	9.72	3.9	-0.831	2.43	3.09	9.3	-22.2	3.16	5.13	-4.51
CCN1C[C@@H]2[C@@H](OC)CCN(S(=O)(=O)c3ccccc3F)[C@@H]2C1	-2.71	5.33	11.3	0.304	-2.56	4.43	0.793	4.67	-1.06	3.85	-0.244
